The target in test [1] is Thyrotropin receptor (Homo sapiens) (UniProt P16473). As to the kind of experiment: qHTS assay to identify small molecule antagonists of the thyroid stimulating hormone receptor (TSHR) signaling pathway (AID 1259385; calls by dose curve; also: nearly all actives have a fitted effect of over 20% in size). Put shortly: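 TSHR-HEK293 cells (800/well) plated 18 h, then compounds with Ro20-1724 and TSH at 1.5 ng/mL final, 30 min at room temperature. cAMP quantified by HTRF (cAMP-d2/anti-cAMP-cryptate, 1 h); 15 concentrations in triplicate.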
(qHTS replaces the single test concentration by a dilution series.)

The nature of test [2]: qHTS assay to identify small molecule agonists of the estrogen receptor alpha (ER-alpha) signaling pathway in the presence of an antagonist - cell viability counter screen (AID 1259386).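 Also: series mostly up to about 92 µM; cells exposed to compounds for 22 h at 37 °C before the viability read; nearly all actives have a fitted effect of over 30% in size.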 Put shortly:
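ICI-182,780 at 10.0nM final accompanies the compound titration (15 concentrations, 22hr, 37C) on VM7Luc4E2 cells. The CellTiter-Fluor fluorescence readout runs in the same wells as the luciferase assay.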

The target of test [3] is Progesterone receptor (Homo sapiens) (UniProt P06401). The experiment in a line: qHTS assay to identify small molecule agonists of the progesterone receptor (PR) signaling pathway (AID 1346784; calls by dose curve; also: nearly all actives have a fitted effect of over 30% in size). Put shortly: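 Beta-lactamase reporter read-out: after 16 hr compound treatment at 37C and a further 2 hr at room temperature with LiveBLAzer B/G FRET substrate, fluorescence was measured in PR-UAS-bla HEK 293T cells grown in 2% charcoal-stripped serum.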

Test [4] shares this target. As to the kind of experiment: qHTS assay to identify small molecule antagonists of the progesterone receptor (PR) signaling pathway (AID 1346795; active = well fitted inhibition curve with a large enough effect in the signal ratio in the repeat runs, not every such curve was filed as active; the % refers to the signal ratio). Put shortly:
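Read-out is fluorescence from the LiveBLAzer B/G FRET substrate, cleaved by a UAS-controlled beta-lactamase in PR-UAS-bla HEK293T cells after 16 hr exposure to compound plus 1 nM promegestone (final), followed by 2 hr at room temperature.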

Test [5] is described as follows: qHTS assay to identify small molecule agonists of the TGF-beta/Smad signaling pathway - cell viability counter screen (AID 1346829). Also: top concentration of the series differs between compounds; nearly all actives have a fitted effect of over 45% in size. Put shortly:
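Here the cytotoxicity of library compounds is measured in SBE-bla HEK 293T cells treated for 5 hr, using CellTiter-Glo added to wells already read for the beta-lactamase reporter.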

Test [6] can be described thus: qHTS assay to identify small molecule agonists of the TGF-beta/Smad signaling pathway (AID 1346859; active = well fitted activation curve with a large enough effect in the signal ratio in the repeat runs, not every such curve was filed as active; the % refers to the signal ratio; also: series mostly up to about 77 µM). Put shortly:
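SBE-bla HEK 293T, 4,000 cells/well, plated o/n; cpd in DMSO, 5 hr, 37 C/5% CO2; B/G FRET substrate 2 hr RT; ex 405, em 460/530 nm.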

In test [7] the target is Thyrotropin-releasing hormone receptor (Homo sapiens) (UniProt P34981). As to the kind of experiment: qHTS assay to identify small molecule antagonists of the thyrotropin-releasing hormone receptor (TRHR) signaling pathway (AID 1346877; active = well fitted inhibition curve with a large enough effect in the repeat runs, not every such curve was filed as active; also: series mostly up to about 51 µM). Put shortly:
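Screening used HEK293 cells engineered with TRHR, with a brief 5 min room-temperature compound exposure preceding addition of TRH to 1 nM. The read-out was kinetic calcium-dye fluorescence, concentration-response from 15 doses in triplicate.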

The target is the same in test [8]. As to the kind of experiment: qHTS assay to identify small molecule agonists of the thyrotropin-releasing hormone receptor (TRHR) signaling pathway (AID 1346891; calls by dose curve; also: series mostly up to about 58 µM). Put shortly: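 Intracellular calcium rise, read as fluorescence every second for 3 min, served as the agonist signal in dye-loaded HEK293 cells expressing TRHR; each compound ran at 15 concentrations in triplicate.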

Test [9] is described as follows: Human pregnane X receptor (PXR) small molecule agonists, qHTS cell viability counter screen (AID 1346977). Also: nearly all actives have a fitted effect of over 50% in size. Put shortly:
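PXR-Luc HepG2, 2,000 cells/well, 5% charcoal-stripped FBS; 5hr settle; cpd 24hr, 37C/5% CO2; CellTiter-Fluor at 23hr, read 1hr later (fluorescence).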

Test [10] in a line: Caspase-3/7 induction in HepG2 cells by small molecules, qHTS assay (AID 1346978). Also: nearly all actives have a fitted effect of over 15% in size. Put shortly: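 Wild-type HepG2 cells, 2,000/well, settled 5 hr at 37 C and 5% CO2, then compound-treated for 17 hr; caspase-3/7 activity read by luminescent Caspase-Glo 3/7 after 30 min at room temperature.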
Test [11] is described as follows: Caspase-3/7 induction in CHO-K1 cells by small molecules, qHTS cell viability counter screen (AID 1346979). Also: nearly all actives have a fitted effect of over 35% in size. Put shortly: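 Cells (CHO-K1, wild type) are plated at 1,500 per well and incubated 5hr. Test compounds in DMSO are then pinned in, followed by 16hr at 37C and 5% CO2. Viability is read by CellTiter-Fluor fluorescence after 1hr.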
Test [12] can be described thus: Caspase-3/7 induction in CHO-K1 cells by small molecules, qHTS assay (AID 1346980). Also: nearly all actives have a fitted effect of over 15% in size. Put shortly:
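Wild-type CHO-K1 cells exposed to compounds for 17hr at 37 C, 5% CO2. Caspase-3/7 activity then measured by Caspase-Glo 3/7 luminescence after 30min at room temperature.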

Test [13] can be described thus: Caspase-3/7 induction in HepG2 cells by small molecules, qHTS cell viability counter screen (AID 1346981). Also: series mostly up to about 92 µM; nearly all actives have a fitted effect of over 30% in size. Put shortly:
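Multiplexed with the caspase-3/7 assay: HepG2 cells, 16 hr compound treatment, CellTiter-Fluor viability detection by fluorescence.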

For test [14], the target named is Nuclear receptor subfamily 1 group I member 2 (Homo sapiens) (UniProt O75469). As to the kind of experiment: Human pregnane X receptor (PXR) small molecule agonists, qHTS assay (AID 1346982). Also: nearly all actives have a fitted effect of over 35% in size. Also: potency is read from the fitted curve at half-maximal effect. Put shortly:
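We seeded PXR-Luc HepG2 cells in assay medium containing 5% charcoal-stripped FBS, added compounds 5 hr later, incubated 24 hr, and read luminescence with ONE-Glo reagent.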

Test [15] can be described thus: qHTS assay to identify small molecule antagonists of the progesterone receptor (PR) signaling pathway - cell viability counter screen (AID 1346798).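 Also: HEK293T PR-UAS-bla cells stimulated with the agonist R5020; series mostly up to about 92 µM; nearly all actives have a fitted effect of over 50% in size.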 Put shortly:
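HEK293T PR-UAS-bla, 2% charcoal-stripped FBS; 4 hr pre-plate; cpd + R5020, 16 h 37C; LiveBLAzer read first; then CellTiter-Glo 30 min RT, luminescence.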

Test [16] in a line: qHTS assay to identify small molecule agonists of the progesterone receptor (PR) signaling pathway - cell viability counter screen (AID 1346799; calls by dose curve; also: nearly all actives have a fitted effect of over 45% in size). Put shortly: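 Luminescence from CellTiter-Glo, added after the beta-lactamase FRET read in the same wells, gave cytotoxicity in PR-UAS-bla HEK293T cells treated with compounds for 16 hr at 37C.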
Test [17] can be described thus: qHTS assay to identify small molecule antagonists of the TGF-beta/Smad signaling pathway - cell viability counter screen (AID 1346824). Also: nearly all actives have a fitted effect of over 50% in size. Put shortly: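 SBE-bla HEK 293T cells, incubated overnight, then compound plus 0.25 ng/mL TGF-beta1 (stock added) for 5 hr at 37 C. Viability was read in the same wells by CellTiter-Glo luminescence after 30 min at room temperature.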

The target of test [18] is Nuclear receptor subfamily 1 group I member 2 (Rattus norvegicus) (UniProt Q9R1A7). The experiment in a line: Rat pregnane X receptor (rPXR) activation by small molecules, qHTS assay (AID 1346983). Also: nearly all actives have a fitted effect of over 20% in size. Particulars: rPXR luciferase reporter cells, One-Glo luminescence, 24 h; stronger effect = higher value. Put shortly:
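Cell-based rPXR activation assay: rPXR cells, 2,000 per well, rested 5hr at 37 C, then exposed to compounds in DMSO for 24 hr at 37 C. Luciferase activity read by One-Glo luminescence after 30 min at room temperature.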

The target in test [19] is Nuclear receptor subfamily 1 group I member 2 (Homo sapiens) (UniProt O75469). As to the kind of experiment: CYP3A4 induction through human pregnane X receptor (PXR) by small molecules, qHTS assay (AID 1346984). Also: nearly all actives have a fitted effect of over 40% in size. Put shortly:
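qHTS, concentration-response format: HepG2 DPX-2 line, PXR/CYP3A4-luc. Exposure 24 h, 37C. Substrate Luciferin-IPA 3uM final, 3 h. Detection One-Glo, 30 min RT.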

The target is the same in test [20]. As to the kind of experiment: Human pregnane X receptor (PXR) activation by small molecules, qHTS assay (AID 1346985). Also: nearly all actives have a fitted effect of over 40% in size. Put shortly:
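DPX-2 cells (HepG2 co-transfected with a PXR response element and a CYP3A4-promoter luciferase construct) were seeded at 2,000 per well, rested 5 hr at 37C, then exposed to DMSO-dissolved compounds for 24 hr. Activation was read as luciferase luminescence.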

A number with no mark means an inactive call. Records with an inconclusive call do not appear. Active and inactive are the calls of the source. Unless noted, calls follow the shape of the dose curve; as a rule, active = well fitted curve in the direction sought with a large enough effect in the repeat runs; inconclusive = weak or mixed curves; inactive = no such curve, though single readings can be large; an effect the other way counts as inactive or inconclusive.
% is scaled to controls: 0 for no effect and ±100 for the full control effect.

Chain of Progesterone receptor (Homo sapiens) (P06401 whole entry, looked up): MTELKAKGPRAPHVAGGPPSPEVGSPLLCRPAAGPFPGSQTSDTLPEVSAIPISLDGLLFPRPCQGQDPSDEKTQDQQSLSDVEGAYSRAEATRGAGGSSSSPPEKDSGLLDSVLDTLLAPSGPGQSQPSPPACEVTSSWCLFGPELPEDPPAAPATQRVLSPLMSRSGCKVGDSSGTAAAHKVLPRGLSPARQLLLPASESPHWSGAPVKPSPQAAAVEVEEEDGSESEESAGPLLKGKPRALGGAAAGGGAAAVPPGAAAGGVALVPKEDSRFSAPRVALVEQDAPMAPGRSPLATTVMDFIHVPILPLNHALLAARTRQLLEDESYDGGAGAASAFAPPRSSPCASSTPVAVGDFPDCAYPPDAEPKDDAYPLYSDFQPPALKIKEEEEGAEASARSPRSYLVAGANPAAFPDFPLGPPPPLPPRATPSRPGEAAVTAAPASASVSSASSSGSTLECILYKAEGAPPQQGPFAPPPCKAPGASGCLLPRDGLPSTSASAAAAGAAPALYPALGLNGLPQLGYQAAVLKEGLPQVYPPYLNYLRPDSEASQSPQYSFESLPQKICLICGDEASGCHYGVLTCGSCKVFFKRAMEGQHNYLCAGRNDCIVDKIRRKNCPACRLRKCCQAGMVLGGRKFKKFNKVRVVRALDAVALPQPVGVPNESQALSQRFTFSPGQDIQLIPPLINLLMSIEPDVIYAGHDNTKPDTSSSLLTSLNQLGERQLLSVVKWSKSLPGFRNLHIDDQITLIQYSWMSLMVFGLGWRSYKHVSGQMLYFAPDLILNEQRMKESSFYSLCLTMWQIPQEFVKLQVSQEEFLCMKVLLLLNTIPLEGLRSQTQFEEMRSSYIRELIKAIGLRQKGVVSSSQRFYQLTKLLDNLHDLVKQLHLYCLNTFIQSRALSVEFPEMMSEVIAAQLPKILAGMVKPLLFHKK
Chain of Thyrotropin-releasing hormone receptor (Homo sapiens) (P34981 whole entry, looked up): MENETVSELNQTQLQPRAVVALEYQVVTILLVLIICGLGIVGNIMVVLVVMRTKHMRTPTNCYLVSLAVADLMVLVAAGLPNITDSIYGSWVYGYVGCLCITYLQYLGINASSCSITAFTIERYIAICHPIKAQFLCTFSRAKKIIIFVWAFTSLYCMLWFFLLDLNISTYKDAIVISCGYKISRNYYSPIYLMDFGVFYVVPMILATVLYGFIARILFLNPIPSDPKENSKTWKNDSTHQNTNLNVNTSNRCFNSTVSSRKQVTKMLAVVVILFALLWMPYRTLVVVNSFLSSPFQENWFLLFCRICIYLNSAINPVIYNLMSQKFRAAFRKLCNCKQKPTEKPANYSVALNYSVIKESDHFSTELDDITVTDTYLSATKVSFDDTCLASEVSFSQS
Chain of Nuclear receptor subfamily 1 group I member 2 (Homo sapiens) (O75469 whole entry, looked up): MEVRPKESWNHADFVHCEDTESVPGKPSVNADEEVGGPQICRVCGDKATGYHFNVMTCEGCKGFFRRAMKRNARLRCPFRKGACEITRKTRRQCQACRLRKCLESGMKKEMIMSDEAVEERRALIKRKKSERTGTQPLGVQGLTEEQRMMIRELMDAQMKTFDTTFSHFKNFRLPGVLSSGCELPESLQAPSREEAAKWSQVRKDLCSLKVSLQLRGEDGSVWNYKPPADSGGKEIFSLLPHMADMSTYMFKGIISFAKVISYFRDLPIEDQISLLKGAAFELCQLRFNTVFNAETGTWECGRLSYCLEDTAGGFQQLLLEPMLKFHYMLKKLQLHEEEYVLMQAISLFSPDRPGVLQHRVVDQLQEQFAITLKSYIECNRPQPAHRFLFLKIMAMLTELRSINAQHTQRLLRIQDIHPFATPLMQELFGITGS
Chain of Thyrotropin receptor (Homo sapiens) (P16473 whole entry, looked up): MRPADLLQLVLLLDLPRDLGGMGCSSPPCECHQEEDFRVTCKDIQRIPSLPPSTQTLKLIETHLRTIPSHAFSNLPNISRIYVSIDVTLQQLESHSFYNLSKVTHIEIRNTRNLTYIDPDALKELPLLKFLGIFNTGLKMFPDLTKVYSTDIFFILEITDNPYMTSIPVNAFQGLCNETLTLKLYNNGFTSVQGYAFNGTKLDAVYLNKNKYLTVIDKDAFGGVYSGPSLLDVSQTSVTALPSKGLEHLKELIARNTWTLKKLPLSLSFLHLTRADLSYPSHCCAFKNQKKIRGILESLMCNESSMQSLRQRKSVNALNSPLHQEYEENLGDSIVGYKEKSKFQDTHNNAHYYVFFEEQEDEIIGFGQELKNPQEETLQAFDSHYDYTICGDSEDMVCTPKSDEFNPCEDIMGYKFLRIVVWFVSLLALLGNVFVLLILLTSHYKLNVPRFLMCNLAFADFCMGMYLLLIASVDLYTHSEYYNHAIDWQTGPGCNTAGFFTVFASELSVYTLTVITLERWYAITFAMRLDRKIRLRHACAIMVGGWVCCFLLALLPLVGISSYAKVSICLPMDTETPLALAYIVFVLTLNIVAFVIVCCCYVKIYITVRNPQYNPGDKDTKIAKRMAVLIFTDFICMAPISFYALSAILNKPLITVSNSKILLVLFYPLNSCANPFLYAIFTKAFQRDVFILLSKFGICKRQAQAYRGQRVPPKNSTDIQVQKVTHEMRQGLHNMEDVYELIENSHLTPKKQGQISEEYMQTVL
Chain of Nuclear receptor subfamily 1 group I member 2 (Rattus norvegicus) (Q9R1A7 whole entry, looked up): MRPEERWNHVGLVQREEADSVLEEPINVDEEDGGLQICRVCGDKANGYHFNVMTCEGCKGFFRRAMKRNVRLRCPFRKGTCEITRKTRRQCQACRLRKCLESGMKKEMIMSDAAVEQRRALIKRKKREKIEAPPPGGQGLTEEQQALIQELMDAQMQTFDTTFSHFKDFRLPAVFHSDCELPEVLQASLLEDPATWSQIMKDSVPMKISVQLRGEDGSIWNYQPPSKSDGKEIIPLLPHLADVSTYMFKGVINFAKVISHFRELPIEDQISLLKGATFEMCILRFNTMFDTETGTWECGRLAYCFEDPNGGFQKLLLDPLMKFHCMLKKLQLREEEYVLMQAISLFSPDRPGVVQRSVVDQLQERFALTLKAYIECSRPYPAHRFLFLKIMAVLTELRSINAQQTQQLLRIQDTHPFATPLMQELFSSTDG

`CCc1ccc(C=O)cc1`: the compound was called inactive in test [1], in test [5], in test [6], in test [7], in [8] and in [12]. Also, the Potency entry in test [2], in test [3], in test [4], in test [9], in [10] and in [11] was “inactive” in each case. In addition, the Potency result in test [13] and in [14] was “inactive” each time.

As for `CCOC(=O)c1ncn2c1CN(C)C(=O)c1cc(F)ccc1-2`, the compound was classed as inactive in [1], in [17], in [5], in test [6] and in [12]. The Potency result in test [2], in [4], in test [15], in [16], in test [9] and in test [10] was “inactive” each time. For the same compound, the Potency entry in test [11] and in test [13] was “inactive” in each case.

Consider `C[Si](C)=O`, for which the activity change, negative = inhibition in test [1] was -2.39% [at 8.39 µM]; in test [4], 12.9% [at 8.39 µM]. In addition, the activity change, negative = cytotoxicity in [2] was 2.9% [at 8.39 µM]; in test [15], 4.63% [at 8.39 µM]; in test [16] it was 7.66% [at 8.39 µM]; in [5] it was 3.98% [at 6.97 µM]; in [9] it was 7.41% [at 8.39 µM]; in test [11] it was 1.4% [at 8.39 µM]. Also, the viability change, negative = cytotoxic in [17] is 0.719% [at 6.97 µM]. Also, the activation in test [6] is -0.731% [at 6.97 µM]. For the same compound, the caspase activation in test [10] is 0.773% [at 8.39 µM]. Besides, the caspase-3/7 activation in test [12] is 0.203% [at 8.39 µM].

Regarding `Cc1ccc2ccc(Cl)cc2n1`, the call in test [1], in [5] and in [6] was inactive. For the same compound, the Potency result in test [2], in [3], in [4], in test [15], in test [9] and in [10] was “inactive” in each case. The Potency entry in [11], in [13] and in test [14] was “inactive” each time.

For the compound `Cc1nc2n(c(=O)c1CCN1CCC(c3noc4cc(F)ccc34)CC1)CCC[C@H]2O`, the values for the activity change, negative = inhibition in test [1] and in [4] were -7.26% [at 19 µM] and 1.27% [at 18.9 µM], respectively. The activity change, negative = cytotoxicity is -2.18% [at 19 µM] in test [2]; -12.9% [at 18.9 µM] in test [15]; -13.8% [at 19 µM] in test [16]; -1.25% [at 15.8 µM] in test [5]; -2.46% [at 19 µM] in test [9]; 8.49% [at 19 µM] in [11]. Besides, the activity change, negative = cytotoxicity in test [13] is 0.92% [at 19 µM]. Moreover, the viability change, negative = cytotoxic in [17] is 1.49% [at 15.8 µM]. Further, the activation in test [6] was 0.469% [at 15.8 µM]; in test [8], -0.0294% [at 11.8 µM]; in test [14], 13.9% [at 19 µM]. Moreover, in test [7], the activity, negative = inhibition is -5.29% [at 10.5 µM]. For the same compound, the caspase activation in test [10] was 0.536% [at 19 µM]. The caspase-3/7 activation in test [12] is 0.349% [at 19 µM].

Turning to `BrCc1cccc(Oc2ccccc2)c1`, the compound was called inactive in test [1], in [17], in test [5], in test [6], in test [7] and in test [8]. In addition, in test [12], the call was inactive. The Potency entry in test [2], in test [3], in test [15], in test [9], in test [10] and in test [11] was “inactive” each time. Further, in test [14], the Potency was 61.1 µM (active).

In the case of `O=C1CCCC(=O)O1`, the compound was classed as inactive in [1], in test [5], in test [6], in test [7], in test [8] and in [12]. The Potency result in [2], in [3], in [4], in test [15], in test [9] and in test [10] was “inactive” each time. The Potency entry in test [11], in test [13] and in test [14] was “inactive” each time.

Take `CC(=O)NCc1c(I)c(NC(C)=O)c(I)c(C(=O)O)c1I`: the call in [1], in test [17], in test [5], in [6], in [7] and in [8] was inactive. Besides, in test [12], the compound was classed as inactive. For the same compound, the Potency result in test [2], in test [3], in [15], in test [16], in [9] and in test [10] was “inactive” throughout. Also, the Potency result in [13], in test [19] and in test [20] was “inactive” in each case. For the same compound, in test [18], the max activation was -0.535%.

These data come from PubChem BioAssay (Tox21).
